Screening data deposited in PubChem BioAssay by National Center for Advancing Translational Sciences (NCATS).
FBPA Giardia inh – Giardia lamblia aldolase inhibition | A8B2U2 | AID 2451 | Potency, µM (titrated, usually from 59.6 µM), for inactives: top-dose activity, negative = inhibition, hits mostly inhibitors | 290,000 compounds, 0.71% hits | purified Giardia FBPA; further: on the % scale 0 is the no-effect control and ±100 the full control effect; nearly all actives have a fitted effect of over 55% in size
Target sequence (A8B2U2 whole entry, looked up): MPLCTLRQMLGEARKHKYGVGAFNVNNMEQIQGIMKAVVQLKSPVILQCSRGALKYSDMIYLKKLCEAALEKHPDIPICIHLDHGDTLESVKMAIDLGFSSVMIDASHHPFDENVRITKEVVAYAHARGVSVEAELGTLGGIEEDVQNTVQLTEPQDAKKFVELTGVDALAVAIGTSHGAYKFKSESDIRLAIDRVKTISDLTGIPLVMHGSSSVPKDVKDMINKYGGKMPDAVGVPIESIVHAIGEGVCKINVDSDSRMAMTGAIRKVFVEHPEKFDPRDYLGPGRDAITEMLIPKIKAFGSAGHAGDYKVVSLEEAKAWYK
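Giardia FBPA (40 nM reagent) was preincubated 10 min at RT with compound (up to 57.5 uM final), then substrate plus GAPDH/TPI/NAD/arsenate coupling system with diaphorase/resazurin was added; resorufin fluorescence (525/598 nm) was read after 20 min.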
Tb PYK inh – blocks Trypanosoma brucei pyruvate kinase; Potency, µM (highest dose often 76.8 µM), for the others: at the highest dose activity, negative = inhibition, actives largely listed as inhibitors; Q57TT1; 410,000 compounds, 0.12% hits; TbPYK enzyme, Kinase-Glo Plus ATP luminescence, 45 min; AID 624173; further: on the % scale 0 is the no-effect control and ±100 the full control effect; nearly all actives have a fitted effect of over 50% in size
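Readout: single end-point luminescence (Kinase-Glo Plus, 10 min). Reaction conditions were TbPYK/substrate plus 130 uM ADP, 45 min at RT, pH 7.2 TEA buffer. No-enzyme wells served as controls, and data were normalized before concentration-response fitting.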
LmPK inhibitor – blocks Leishmania mexicana pyruvate kinase activity; Potency, µM (series often up to 57.5 µM), inactives show at the highest dose activity change, negative = inhibition, most hits filed as inhibitors; 290,000 compounds, 0.37% hits; purified LmPK, Kinase-Glo ATP luminescence, 1 h; further: on the % scale 0 is the no-effect control and ±100 the full control effect
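Purified LmPK (0.1 nM) converted ADP (0.1 mM) to ATP with PEP (0.5 mM) in imidazole buffer pH 7.2 with KCl and MgCl2, 1 h at room temperature. ATP was read by Kinase-Glo luminescence; data normalized to uninhibited and no-enzyme controls.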
AMA1-RON2 inh – inhibitors of Plasmodium falciparum AMA1-RON2 interaction; 360,000 compounds, 0.2% hits; AlphaScreen AMA1-biotinylated RON2 peptide binding; AID 720542; Potency, µM (series often up to 58.2 µM), without a hit: at the highest dose activity change, negative = inhibition, usual class: inhibitors;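 further: 0% = vehicle wells and -100% = peptide control; nearly all actives have a fitted effect of over 45% in size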
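AMA1 (3D7) with his tag at 25 nM final met compounds first, then biotinylated RON2 peptide at 25 nM; detection used donor plus acceptor beads, 10 µg/mL apiece, read by AlphaScreen after 30 min at room temperature.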
NS1 inh – blocks influenza NS1 protein function; Potency, µM (titrated, usually from 46.1 µM), without a hit: top-dose activity, positive = more growth; 270,000 compounds, 0.4% hits; calls by dose curve; further: actives are rising curves; nearly all actives have a fitted effect of over 50% in size
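Growth recovery, yeast-based: influenza A NS1 expressed in S. cerevisiae causes slow growth, and suppressors are detected by OD600. The parent strain without NS1 is used as positive control.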
An asterisk follows results filed as active; ? = inconclusive; / = no result shown; ! = not active in a repeat; [ ] = remark or other dose. A selection: hits, their analogues and other compounds. The true share with any hit is near 1.2%. Unless noted, the call rests on the fitted dose curve; in most records, active means well fitted curve in the direction sought with a large enough effect; inconclusive means small, poorly fitted or top-dose-only effect, or another doubt; inactive means no such curve, though single readings can be large; an effect the other way counts as inactive or inconclusive. Potency means the concentration at half of the fitted maximal effect.

SMILES	FBPA Giardia inh	Tb PYK inh	LmPK inhibitor	AMA1-RON2 inh	NS1 inh
O=C(CCCN1CCN(c2ccc(F)cc2)CC1)NC1c2ccccc2CSc2ccccc21 (stereo unspecified)	/	-8.1%	/	/	/
COc1ccc2[nH]cc(CCNc3ncncc3-c3ccoc3)c2c1	-15.5%	/	/	/	/
CCOc1ccc(N2C(=O)/C(=C/c3ccco3)C(=O)NC2=S)cc1	8.1%	?	18.9%	3.98µM*	12.8%
C/C(=N\NC(=O)c1ccccn1)c1ccc(C(=O)O)s1	?	/	15.8µM*	/	0.2%
CCOc1ccccc1NC(=O)CCCc1nc(-c2ccccc2Cl)no1	/	-1.5%	/	/	/
CN(C)c1cccc(NC(=O)C2Cc3c(-c4ccc(Cl)cc4)ccnc3O2)c1 (stereo unspecified)	/	5.1%	/	25.1µM*	/
COc1ccccc1-n1c(CNC(=O)c2cccs2)n[nH]c1=S	?	?	?	9.6%	/
COc1ccc(CN2CCCC(C(=O)N3CCCCC3)C2)c(OC)c1 (stereo unspecified)	?	25.2%	1.4%	-10.0%	-0.9%
Cc1ccccc1-n1c(-c2ccc3ccccc3n2)n[nH]c1=S	-25.4%	?	17.8µM*	56.6%	-2.1%
CO/N=C(\C(=O)N[C@@H]1C(=O)N2C(C(=O)OCOC(=O)C(C)(C)C)=C(C)CS[C@H]12)c1csc(N)n1	/	1.8%	/	/	/
O=C(N/N=C/c1ccc2ncccc2c1)c1ccco1	1.9%	-18.9%	14.1µM*	0.2%	/
N=C1CCC(=N)c2c1c(O)c1ccccc1c2O	6.29µM*	?	-12.4%	20µM*	-30.6%
O=C1C(c2[nH]c3ccc(S(=O)(=O)O)cc3c2O)=Nc2ccc(S(=O)(=O)O)cc21	17.7µM*	0.0%	/	/	/
Cc1nc2ccccc2oc1=O	-0.1%	/	/	/	/
O=C(Nc1ccc2oc(-c3ccccc3F)nc2c1)c1ccc2c(c1)OCCO2	-8.9%	-8.8%	0.7%	8.44µM*	-13.0%
CCOC(=O)c1cc(-c2ccc(F)cc2)n(CC(=O)NC2CCCCCC2)c1C	/	-1.9%[15.4 µM]	/	/	/
O=C(c1cccc(F)c1)N1CCC[C@@]2(CCN(c3ccccc3)C2)C1	-13.7%	-1.7%	/	/	/
CC1=CC2C(=O)c3cccc(O)c3C(=O)C2C(O)=C1 (stereo unspecified)	-21.8%	/	/	/	/
COc1ccccc1-n1c(-c2cn(C)nc2C)n[nH]c1=S	?	?	22.4µM*	17.9%	12.5%
O=C(NC1CCCCC1)c1cc2c(Cl)nc3ccccc3c2s1	/	3.4%	/	/	/
CC1CN(C(=O)c2cc3c(=O)n4ccccc4nc3n2C)CC(C)O1 (stereo unspecified)	/	-0.1%	1.1%	11.2µM*	-4.4%
CNc1cccc2c1C(=O)c1ccccc1C2=O	-28.4%	-7.9%	-13.0%	3.98µM*	2.9%
O=[N+]([O-])c1ccc2c(c1)-c1ccccc1C2O (stereo unspecified)	/	15.8µM*	/	?	/
Cc1cc(NC(=O)c2ccccc2)sc1C	3.8%	2.5%	12.6µM*	-9.0%	-116.5%
Oc1c(C(c2ccc(F)cc2)N2CCCC2)sc2nc(-c3ccco3)nn12 (stereo unspecified)	/	-5.7%	/	/	/
SMILES	FBPA Giardia inh	Tb PYK inh	LmPK inhibitor	AMA1-RON2 inh	NS1 inh
Cc1cc(O)cc(O)c1C(=O)OC1(C)C(=O)C=C2C=C(/C=C/CO)OC=C2C1=O (stereo unspecified)	-13.1%	/	/	/	/
COc1ccc(OCc2nc3ccccc3[nH]2)cc1	-1.6%	-8.6%	17.8µM*	8.8%	-62.4%
Cc1cccc(NC2=C(NC(=O)c3ccccc3)C(=O)c3ccccc3C2=O)c1	?	15.8µM*	3.55µM*	?	-35.2%
CCN(CC)S(=O)(=O)c1cccc(-c2n[nH]c(=S)n2Cc2ccccc2)c1	11.3%	5.62µM*	-1.7%	85.2%	/
CCN1CCc2c(sc(N)c2C#N)C1	?	-2.2%	-2.7%	-3.5%	1.1%
Clc1ccc(-n2nnc(-c3nccs3)n2)cc1Cl	-8.9%	?	-3.1%	13.4%	-32.3%
CN1C(=O)C2(NC(=O)c3ccccc3N2C)c2ccccc21 (stereo unspecified)	0.4%	6.7%	-1.1%	11.4%	1.9%
CN(C)c1ccc(/C=N/NC(=O)c2ccco2)cc1	-4.6%	-18.8%	15.8µM*	-1.3%	-16.4%
COc1ccc(OC)c(-n2c(-c3ccccc3)n[nH]c2=S)c1	-8.9%	11.2µM*	2.24µM*	1.2%	2.6%
COc1ccc(-c2cc(-c3n[nH]c(=S)n3-c3ccccc3OC)[nH]n2)cc1	14.6%	-28.1%	11.2µM*	35.1%	-18.1%
Cc1ccc(NC(=S)Nc2ccc3nc(-c4ccccn4)c(-c4ccccn4)nc3c2)cc1C	1.26µM*	1.3%	1.5%	-5.2%	24.9%
CCCCn1c(NS(=O)(=O)c2ccc(C)cc2)c(S(=O)(=O)c2ccccc2)c2nc3ccccc3nc21	?	0.1%	4.8%	-1.0%	6.0%
CC(C)Nc1ccc(Nc2ccnc3cc4ccccc4cc23)cc1	-11.6%	0.3%	-3.3%	7.94µM*	-9.3%
Cc1ccc(O)c(N=Cc2ccc(C)s2)c1	?	-0.3%	-3.6%	6.6%	-14.2%
Cc1ccccc1OCc1nc2ccccc2[nH]1	-13.4%	-2.4%	17.8µM*	-7.2%	-5.9%
CC(=O)[C@@]1(O)CC[C@@H]2[C@@H]3CCC4=CC(=O)CC[C@]4(C)[C@]3(F)[C@@H](O)C[C@@]21C	/	0.0%	/	/	/
COc1ccc(OC)c(-n2c(-c3cccc(C)c3)n[nH]c2=S)c1	-13.7%	2.51µM*	?	70.7%	-8.0%
O=C(NCCc1ccccc1)c1ccc2nc(-c3ccco3)c(-c3ccco3)nc2c1	?	?	7.4%	1.4%	14.1µM*
O=C(Nc1ccccc1-c1nc2ccccc2o1)c1ccc2c(c1)OCCO2	/	/	/	/	4.3%
Cc1nc2ncccn2c1-c1csc(Nc2ccc(N(C)C)cc2)n1	-22.1%	5.0%	1.9%	14.1µM*	15.7%
O=S(=O)(Nc1cc(O)cc2cccnc12)c1ccc(Br)s1	3.15µM*	/	/	/	/
CN1OC[C@@H]2CN(Cc3ccc4c(c3)OCO4)[C@H](c3ccc(N4CCCCC4)cc3)C[C@@H]21	/	3.3%	/	14.1µM*	/
CN1C(=O)C(Cl)(Cl)C(=O)c2ccccc21	5µM*	14.1µM*	-11.0%	4.1%	-4.6%
COc1ccc(CSc2nc3ncccc3[nH]2)cc1	/	-3.8%	/	/	/
